Source: PubChem BioAssay
The list is not random: actives were taken first. Their share in the collection is about 3.9%.
Autofluor counter – compound fluorescence in toxin protease inhibitor counterscreen | compound autofluorescence counterscreen, microsphere flow cytometry; hits give high values | fluorescence intensity (no concentration beside the values) | 360,000 compounds, 3.1% hits; in the data active = fluorescence intensity above about 16000; inconclusive = no clear call, values can overlap the other calls
3CLpro inhibitor – SARS-CoV 3CLpro protease inhibitors, primary screen, biochemical, quenched FRET | 290,000 compounds, 0.14% hits | recombinant SARS-CoV 3CLpro, quenched FRET peptide cleavage | Replicase polyprotein 1ab (Severe acute respiratory syndrome coronavirus), P0C6X7 | inhibition, % at 6 µM; in the data active = inhibition above about 12%
CCHF vOTU inh – CCHFV vOTU protease inhibitors, primary screen, biochemical, Pep-AMC substrate, fluorescence; Crimean-Congo hemorrhagic fever virus L polyprotein viral ovarian tumor (vOTU) protease …; inhibition, % at 11.5 µM; 370,000 compounds, 0.55% hits; AID 651958, 2012; in the data active = inhibition above about 30%; note: 0% = vehicle wells with enzyme and 100% = no enzyme wells
Anthrax LF inh2 – Bacillus anthracis LF protease inhibitors, primary screen, biochemical, multiplex microsphere, MLPCN library. Lethal factor (Bacillus anthracis), P15917. inhibition, % at 10 µM. 360,000 compounds, 0.12% hits. multiplex microsphere protease cleavage assay. AID 588501, 2011; note: plate controls were buffer without enzyme for full effect and enzyme alone for no effect
Target sequence (P15917 whole entry, looked up): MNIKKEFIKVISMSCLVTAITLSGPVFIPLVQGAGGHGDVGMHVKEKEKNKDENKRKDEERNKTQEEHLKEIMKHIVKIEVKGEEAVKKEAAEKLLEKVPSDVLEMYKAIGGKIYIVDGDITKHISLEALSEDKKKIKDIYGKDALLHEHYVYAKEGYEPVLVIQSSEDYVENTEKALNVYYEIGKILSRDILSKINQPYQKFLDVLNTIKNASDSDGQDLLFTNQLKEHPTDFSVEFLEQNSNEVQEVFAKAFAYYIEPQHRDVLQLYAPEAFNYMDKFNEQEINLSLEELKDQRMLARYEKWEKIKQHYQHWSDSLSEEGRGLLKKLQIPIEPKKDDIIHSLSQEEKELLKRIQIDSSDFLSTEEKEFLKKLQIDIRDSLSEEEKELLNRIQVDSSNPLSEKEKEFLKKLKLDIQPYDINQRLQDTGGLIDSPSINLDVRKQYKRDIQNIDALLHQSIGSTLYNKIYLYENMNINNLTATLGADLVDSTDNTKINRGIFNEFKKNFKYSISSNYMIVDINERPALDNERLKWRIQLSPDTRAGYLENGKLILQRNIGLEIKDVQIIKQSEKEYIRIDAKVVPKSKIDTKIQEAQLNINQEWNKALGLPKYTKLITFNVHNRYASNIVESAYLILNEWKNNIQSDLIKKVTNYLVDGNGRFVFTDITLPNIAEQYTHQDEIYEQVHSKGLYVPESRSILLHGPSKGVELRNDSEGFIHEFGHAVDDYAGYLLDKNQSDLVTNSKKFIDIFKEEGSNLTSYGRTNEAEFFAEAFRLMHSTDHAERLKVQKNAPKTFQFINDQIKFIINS
BoNT A protease – BoNT/A light chain protease inhibitors, primary screen, biochemical, flow cytometry, MLPCN library | inhibition, % at 10 µM | Botulinum neurotoxin type A light chain protease (Clostridium botulinum A str. ATCC 3502) | 360,000 compounds, 0.17% hits | AID 588499, 2011 | multiplex microsphere protease substrate cleavage; note: plate controls were buffer without enzyme for full effect and enzyme alone for no effect
BoNT F protease – BoNT/F light chain protease inhibitors, primary screen, biochemical, flow cytometry, MLPCN library; Multiplex microsphere protease cleavage assay; Botulinum neurotoxin type F light chain protease (Clostridium botulinum); inhibition, % at 10 µM; 360,000 compounds, 0.22% hits; in the data active = inhibition above about 35%, passing the limit was not always enough; inconclusive = no clear call, values can overlap the other calls; note: plate controls were buffer without enzyme for full effect and enzyme alone for no effect
The depositor's hits bear a star; ? = inconclusive; . = no result given. Cut-off read from the data, not from the text of the source, unless noted: active = inhibition above about 30%; inconclusive = no clear call, values can overlap the other calls; inactive = below that.

SMILES	Autofluor counter	3CLpro inhibitor	CCHF vOTU inh	Anthrax LF inh2	BoNT A protease	BoNT F protease
CC(C)CCN1CCN(Cc2nc3c(s2)CCCC3)CC1CCO (centres undefined)	4375	6	-8	-2	0	-12
c1ccc(Cc2nnc3sc(Nc4ccccc4)nn23)cc1	16579*	-10	1	0	?	-3
O=C(CN1CCN(c2ccc(C(F)(F)F)cn2)CC1)NCc1ccc2c(c1)OCO2	3704	4	8	-8	?	?
O=[N+]([O-])c1ccc(N2CCCCCC2)c2nonc12	14674	-7	14	26	53*	115*
CCCN(CCC)C(=O)CSc1nc2ccsc2c(=O)n1NC(=O)c1ccccc1	?	-3	3	-3	2	?
CCOC(=O)[C@]12CCCC=C1N(CCc1ccc(OC)c(OC)c1)C(=O)[C@H](CC(=O)NCc1ccccc1)C2	.	.	6	.	.	.
CC(NC(=O)Cc1cccs1)c1ccncc1 (centres undefined)	24187*	2	-13	-9	-4	-8
Cc1ccc(S(=O)(=O)N(C)C)cc1NC(=O)COC(=O)COc1ccccc1[N+](=O)[O-]	3331	-3	4	-7	-1	-4
Cc1ccc(CNC(=O)c2cc(=O)c3ccc(C)cc3o2)cc1	3721	-1	8	10	2	-10
Cc1nc2ccc(S(=O)(=O)NCC(=O)N(C)Cc3ccccc3Cl)cc2s1	.	.	-6	.	.	.
CCN(CC)C(=O)CSc1nc2ccccc2c(=O)n1OC(C)C	17014*	5	3	-6	-2	-3
CC(=O)Nc1ccc(SCC(=O)N(CCC#N)c2ccc(C)cc2)cc1	16531*	-2	12	-2	-2	-6
CCCN(CCC)S(=O)(=O)c1ccc(C(=O)N2CCCc3ccccc32)cc1	22837*	10	7	-2	0	0
NC(=O)CSc1ncnc2c1oc1ccccc12	5264	-4	6	-9	0	1
COc1ccc(CN2CCCC(C(=O)N3CCCCC3)C2)c(OC)c1 (centres undefined)	3846	2	.	-17	0	2
O=C(Nc1nc(-c2ccccc2Cl)cs1)c1cccnc1	20683*	-2	-1	0	0	1
COc1ccc(C(C)n2c(C)c3c(C)nnc(C)c3c2C)cc1 (centres undefined)	16371*	4	-10	-1	3	-5
CCCc1[nH]n(-c2nc3ccccc3s2)c(=O)c1C=NCCN1CCOCC1	15365	4	-8	-7	?	27
CCN(CC(=O)Nc1ccc(NC(C)=O)cc1)C(=O)c1ccc(N2CCCC2)c([N+](=O)[O-])c1	5566	.	1	-4	1	-2
O=C(Nc1ccccc1C(=O)O)c1ccccc1	4105	-6	0	-1	0	-10
COC(=O)C1=C(C)N(C)C(=NCc2ccccc2C(F)(F)F)NC1c1ccc(Cl)cc1 (centres undefined)	.	.	19	.	.	.
CC1(C(=O)NCc2cccc(Cl)c2)Cc2c(-c3cccc(C(N)=O)c3)ccnc2O1 (centres undefined)	3004	.	-11	-3	0	-8
C[C@H](CCCCC1(C)OCCO1)CCC(=O)N(c1ccccc1)c1ccccc1	.	.	19	.	.	.
COc1ccc(C2(CNC(=O)/C=C/c3ccco3)CCCC2)cc1OC	19955*	1	-6	2	5	3
COc1ccc(Cn2c(NC(=O)c3ccccc3)nc(Cc3ccccc3)c2-c2ccccc2)cc1	.	.	3	.	.	.
SMILES	Autofluor counter	3CLpro inhibitor	CCHF vOTU inh	Anthrax LF inh2	BoNT A protease	BoNT F protease
CCCCc1nnc(NC(=O)CSc2nc(=O)cc(N)n2-c2cccc(C)c2)s1	16503*	-1	0	-1	0	0
CCOC(=O)C1CCCN(C(=O)CCn2nnnc2CN2CCOCC2)C1 (centres undefined)	4509	-5	3	-3	0	10
CCNC(=O)NC(=O)C(C)OC(=O)c1oc2ccc(OC)cc2c1C (centres undefined)	21371*	0	-3	-21	4	4
Cc1n[nH]c2ccc(Br)cc2c1=O	2849	.	-2	-3	0	0
COCC1CCCCN1C(=O)c1cccc(OC2CCN(S(C)(=O)=O)CC2)c1 (centres undefined)	4440	-4	5	-1	-1	-5
O=C(c1cccnc1)N1CCc2ccccc21	20167*	-3	8	-6	8	10
COC(=O)c1cccc(NC(=O)c2nn(C(C)C)c(=O)c3ccccc23)c1	17352*	1	1	-1	?	-4
O=C(CCC(=O)OCC(=O)c1ccc(Br)cc1)Nc1ccc(Br)c2cccnc12	18928*	0	-8	-8	3	3
COc1ccc(NS(=O)(=O)c2c(C)cc(C)cc2C)cc1	3419	9	-11	-5	-1	-4
CN1[C@@H](Cc2ccccc2)COc2cccc(F)c2S1(=O)=O	.	.	2	.	.	.
CC(=O)c1ccc(N2CCN(C(=O)c3ccc4c(=O)n(-c5ccccc5)c(=O)[nH]c4c3)CC2)cc1	22374*	-7	7	-1	2	1
c1ccc2c(c1)[nH]c1c(N3CCOCC3)ncnc12	6374	0	-5	2	-1	-12
Cc1ccc(S(=O)(=O)Nc2cccc(C(=O)NCCCn3ccnc3)c2)cc1F	5630	.	1	-1	2	-2
O=C(CSc1nnnn1C1CCCCC1)N1c2ccccc2Sc2ccccc21	19588*	1	-6	-1	?	5
Cc1ccc(/C=C2/SC(=S)N(C3CCCCC3)C2=O)o1	3828	-3	13	24	39*	26
O=C(NCCCn1ccnc1)c1sc2cccc(F)c2c1Cl	21856*	3	10	5	5	4
COc1cccc(-c2cccc(-c3nc(C(=O)NCc4ccc5c(c4)OCO5)cc4c3[C@H](CCO)N(S(=O)C(C)(C)C)C4)c2)c1 (some centres undefined)	5264	.	20	0	-1	-26
CC1CCCCN1C(=O)CSc1nc2cc3c(cc2c(=O)n1Cc1ccc2c(c1)OCO2)OCO3 (centres undefined)	21942*	0	2	1	?	1
CC(=O)Nc1cc(C(=O)N2CCc3ccccc3C2)ccc1Sc1ccc(C)cc1	1914	2	12	2	0	2
OC(CNCc1ccccc1)Cn1ccc2ccccc21 (centres undefined)	3758	-5	1	-3	2	-30
CCc1nnc(NC(=O)/C=C/c2ccco2)s1	2625	-1	7	2	4	44*
COc1cc2c(cc1OC)[C@@H](Cc1ccc(OCCC#N)cc1)N(C)CC2	3356	0	-12	-1	-1	40*
CCOC(=O)N1CCN(C(=O)CCn2c(=S)[nH]c3cc(OCC)c(OCC)cc3c2=O)CC1	.	2	.	.	.	.
COc1ccccc1OCC(=O)Nc1ccncc1	3929	-3	7	-8	3	?
Cc1ccc(CNC(=O)C2CC(=O)N(CCC(C)C)C2)cc1 (centres undefined)	3500	-4	9	1	0	-2
O=C(/C=C/c1ccccc1)NCCC1=CCCCC1	2556	5	-10	2	0	-5
